# Results published in publication PMC11062922 (Nature Chemical Biology, 2023).
# Where two headings read alike, the source gives them in different places.
# How the values were obtained:
# [1] = test system: ADCK1; design: species or system human, MV4-11 + K-562 + COLO205 + SK-N-BE2 + OVCAR-8; settings: read-out: apparent Kd; compound concentrations:100 nM and 1000 nM (sheet 'Samples'); n = 1
# [2] = test system: CIT; design: species or system human, MV4-11 + K-562 + COLO205 + SK-N-BE2 + OVCAR-8; settings: read-out: apparent Kd; compound concentrations:100 nM and 1000 nM (sheet 'Samples'); n = 1
# [3] = test system: CSNK1D; design: species or system human, MV4-11 + K-562 + COLO205 + SK-N-BE2 + OVCAR-8; settings: read-out: apparent Kd, n = 1
# [4] = test system: CSNK1E; design: species or system human, MV4-11 + K-562 + COLO205 + SK-N-BE2 + OVCAR-8; settings: read-out: apparent Kd, n = 1
# [5] = test system: T1, DJA1; design: species or system human, MV4-11 + K-562 + COLO205 + SK-N-BE2 + OVCAR-8; settings: read-out: apparent Kd; compound concentrations:100 nM and 1000 nM (sheet 'Samples'); n = 1
# T1 construct: gene DNAJA1
# [6] = test system: GAK; design: species or system human, MV4-11 + K-562 + COLO205 + SK-N-BE2 + OVCAR-8; settings: read-out: apparent Kd; compound concentrations:100 nM and 1000 nM (sheet 'Samples'); n = 1
# [7] = test system: IARS; design: species or system human, MV4-11 + K-562 + COLO205 + SK-N-BE2 + OVCAR-8; settings: read-out: apparent Kd; compound concentrations:100 nM and 1000 nM (sheet 'Samples'); n = 1
# [8] = test system: PIK3CD; design: species or system human, MV4-11 + K-562 + COLO205 + SK-N-BE2 + OVCAR-8; settings: read-out: apparent Kd; compound concentrations:100 nM and 1000 nM (sheet 'Samples'); n = 1
# [9] = test system: PRKACB; design: species or system human, MV4-11 + K-562 + COLO205 + SK-N-BE2 + OVCAR-8; settings: read-out: apparent Kd; compound concentrations:100 nM and 1000 nM (sheet 'Samples'); n = 1
# [10] = test system: PRKCD; design: species or system human, MV4-11 + K-562 + COLO205 + SK-N-BE2 + OVCAR-8; settings: read-out: apparent Kd; compound concentrations:100 nM and 1000 nM (sheet 'Samples'); n = 1
# [11] = test system: PRKCQ; design: species or system human, MV4-11 + K-562 + COLO205 + SK-N-BE2 + OVCAR-8; settings: read-out: apparent Kd; compound concentrations:100 nM and 1000 nM (sheet 'Samples'); n = 1
# [12] = test system: PRKD2; design: species or system human, MV4-11 + K-562 + COLO205 + SK-N-BE2 + OVCAR-8; settings: read-out: apparent Kd; compound concentrations:100 nM and 1000 nM (sheet 'Samples'); n = 1
# [13] = test system: PRKD3; design: species or system human, MV4-11 + K-562 + COLO205 + SK-N-BE2 + OVCAR-8; settings: read-out: apparent Kd; compound concentrations:100 nM and 1000 nM (sheet 'Samples'); n = 1
# [14] = test system: TNIK; design: species or system human, MV4-11 + K-562 + COLO205 + SK-N-BE2 + OVCAR-8; settings: read-out: apparent Kd; compound concentrations:100 nM and 1000 nM (sheet 'Samples'); n = 1
# [15] = test system: ADCK3; design: species or system human, MV4-11 + K-562 + COLO205 + SK-N-BE2 + OVCAR-8; settings: read-out: apparent Kd, n = 1
# [16] = test system: ADRBK1; design: species or system human, MV4-11 + K-562 + COLO205 + SK-N-BE2 + OVCAR-8; settings: read-out: apparent Kd, n = 1
# [17] = test system: MAPK11; design: species or system human, MV4-11 + K-562 + COLO205 + SK-N-BE2 + OVCAR-8; settings: read-out: apparent Kd; compound concentrations:100 nM and 1000 nM (sheet 'Samples'); n = 1
# [18] = test system: MAPKAPK2; design: species or system human, MV4-11 + K-562 + COLO205 + SK-N-BE2 + OVCAR-8; settings: read-out: apparent Kd; compound concentrations:100 nM and 1000 nM (sheet 'Samples'); n = 1
# [19] = test system: ATM; design: species or system human, MV4-11 + K-562 + COLO205 + SK-N-BE2 + OVCAR-8; settings: read-out: apparent Kd; compound concentrations: 100 nM and 1000 nM (sheet 'Samples'), CATDS: 0.655973384718888; n = 1
# [20] = test system: IRAK3; design: species or system human, MV4-11 + K-562 + COLO205 + SK-N-BE2 + OVCAR-8; settings: read-out: apparent Kd; compound concentrations: 100 nM and 1000 nM (sheet 'Samples'), CATDS: 0.24255292072304399; n = 1
# [21] = test system: LIMK1; design: species or system human, MV4-11 + K-562 + COLO205 + SK-N-BE2 + OVCAR-8; settings: read-out: apparent Kd; compound concentrations: 100 nM and 1000 nM (sheet 'Samples'), CATDS: 0.14732071058877899; n = 1
# [22] = test system: NEK1; design: species or system human, MV4-11 + K-562 + COLO205 + SK-N-BE2 + OVCAR-8; settings: read-out: apparent Kd; compound concentrations: 100 nM and 1000 nM (sheet 'Samples'), CATDS: 0.13907038524561799; n = 1
# [23] = test system: NUAK2; design: species or system human, MV4-11 + K-562 + COLO205 + SK-N-BE2 + OVCAR-8; settings: read-out: apparent Kd; compound concentrations: 100 nM and 1000 nM (sheet 'Samples'), CATDS: 0.15992761786182699; n = 1
# [24] = target: Q6ZSR9 (human, UniProt Q6ZSR9); design: species or system MV4-11 + K-562 + COLO205 + SK-N-BE2 + OVCAR-8; settings: read-out: apparent Kd; compound concentrations: 100 nM and 1000 nM (sheet 'Samples'), CATDS: 0.17489786753405201; n = 1
# [25] = test system: AKT2; design: species or system human, MV4-11 + K-562 + COLO205 + SK-N-BE2 + OVCAR-8; settings: read-out: apparent Kd; compound concentrations: 100 nM and 1000 nM (sheet 'Samples'), CATDS: 0.297394073145339; n = 1
# [26] = test system: BMPR2; design: species or system human, MV4-11 + K-562 + COLO205 + SK-N-BE2 + OVCAR-8; settings: read-out: apparent Kd; compound concentrations: 100 nM and 1000 nM (sheet 'Samples'), CATDS: 0.122163431962668; n = 1
# [27] = test system: CSNK1A1; design: species or system human, MV4-11 + K-562 + COLO205 + SK-N-BE2 + OVCAR-8; settings: read-out: apparent Kd; compound concentrations: 100 nM and 1000 nM (sheet 'Samples'), CATDS: 0.24698540566434601; n = 1
# [28] = test system: PKN2; design: species or system human, MV4-11 + K-562 + COLO205 + SK-N-BE2 + OVCAR-8; settings: read-out: apparent Kd; compound concentrations: 100 nM and 1000 nM (sheet 'Samples'), CATDS: 0.12366746425094501; n = 1
# [29] = compound concentrations:100 nM and 1000 nM (sheet 'Samples')
# Chain of Q6ZSR9 (Q6ZSR9 whole entry, looked up): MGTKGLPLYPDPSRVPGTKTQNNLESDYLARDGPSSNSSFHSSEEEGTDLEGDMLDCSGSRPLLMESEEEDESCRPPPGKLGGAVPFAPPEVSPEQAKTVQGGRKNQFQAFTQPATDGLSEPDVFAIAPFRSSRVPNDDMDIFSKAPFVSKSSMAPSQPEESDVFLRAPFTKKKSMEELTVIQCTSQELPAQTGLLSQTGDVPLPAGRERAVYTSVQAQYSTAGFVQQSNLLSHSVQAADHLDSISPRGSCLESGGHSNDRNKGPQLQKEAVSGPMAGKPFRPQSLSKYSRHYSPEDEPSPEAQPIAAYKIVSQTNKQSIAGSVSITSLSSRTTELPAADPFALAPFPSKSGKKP
smiles,measurement,setting,value
Cc1n[nH]c2ccc(-c3cc(OC[C@@H](N)Cc4ccccc4)cnc3-c3ccoc3)cc12.Cc1n[nH]c2ccc(-c3cc(OC[C@@H](N)Cc4ccccc4)cnc3-c3ccoc3)cc12.O=C(O)C(F)(F)F.O=C(O)C(F)(F)F [GSK507358A],potency estimated from few doses,[1],1140 nM
same,potency estimated from few doses,[2],1120 nM
same,potency estimated from few doses,[3]; [29],711 nM
same,potency estimated from few doses,[4]; [29],1160 nM
same,potency estimated from few doses,[5],890 nM
same,potency estimated from few doses,[6],1500 nM
same,potency estimated from few doses,[7],2080 nM
same,potency estimated from few doses,[8],108 nM
same,potency estimated from few doses,[9],1740 nM
same,potency estimated from few doses,[10],1510 nM
same,potency estimated from few doses,[11],1580 nM
same,potency estimated from few doses,[12],690 nM
same,potency estimated from few doses,[13],353 nM
same,potency estimated from few doses,[14],141 nM
CNC(=O)c1ccc(C)c(-n2c(C)cc(OCc3ccc(F)cc3F)c(Br)c2=O)c1 [PFE-PKIS_41],potency estimated from few doses,[15]; [29],1260 nM
same,potency estimated from few doses,[16]; [29],1490 nM
same,potency estimated from few doses,[17],34.7 nM
same,potency estimated from few doses,[18],23.3 nM
COc1ccc(CNC(=O)c2ccc(-c3cc(-c4nnc(C)o4)ccc3C)cc2)cc1 [GW701032X],potency estimated from few doses,"[15]; compound concentrations: 100 nM and 1000 nM (sheet 'Samples'), CATDS: 0.40395097893739401",731 nM
same,potency estimated from few doses,[19],260 nM
FC(F)(F)c1ccc(/C=C/c2cncnc2Nc2ccc3[nH]c(Cc4ccccc4)nc3c2)cc1 [GW709199X],potency estimated from few doses,"[15]; compound concentrations: 100 nM and 1000 nM (sheet 'Samples'), CATDS: 1",456 nM
COc1cc(Nc2nccc(N3CCC(NC(=O)Nc4cccc(C(C)=O)c4)C3)n2)cc(OC)c1OC (stereo not drawn) [GSK1379753A],potency estimated from few doses,"[15]; compound concentrations: 100 nM and 1000 nM (sheet 'Samples'), CATDS: 0.16868464966378999",1380 nM
same,potency estimated from few doses,[20],726 nM
same,potency estimated from few doses,[21],1850 nM
same,potency estimated from few doses,[22],2140 nM
same,potency estimated from few doses,[23],1540 nM
same,potency estimated from few doses,[24],1280 nM
O=C1NC(=O)C(c2c[nH]c3ccccc23)=C1c1ccccc1 [RO0316849-000],potency estimated from few doses,"[15]; compound concentrations: 100 nM and 1000 nM (sheet 'Samples'), CATDS: 0.47545697813848398",812 nM
same,potency estimated from few doses,"[16]; compound concentrations: 100 nM and 1000 nM (sheet 'Samples'), CATDS: 0.28294798490762901",2270 nM
same,potency estimated from few doses,[25],2010 nM
Cc1cc(C)c2c(n1)sc1c(N)ncnc12 [RO4241967-000],potency estimated from few doses,"[15]; compound concentrations: 100 nM and 1000 nM (sheet 'Samples'), CATDS: 0.164080926877189",987 nM
same,potency estimated from few doses,[26],2210 nM
same,potency estimated from few doses,[27],453 nM
same,potency estimated from few doses,"[3]; compound concentrations: 100 nM and 1000 nM (sheet 'Samples'), CATDS: 0.25978966817559301",417 nM
same,potency estimated from few doses,"[4]; compound concentrations: 100 nM and 1000 nM (sheet 'Samples'), CATDS: 0.174355768455381",864 nM
same,potency estimated from few doses,[28],2120 nM
